Screening data (PubChem BioAssay)
SKKanGAS inh: inhibitors of SKKanGAS S. pyogenes growth in kanamycin (SK-promoter or general growth effect); BacTiter-Glo, 6 h; inhibition, % at 7.5 µM; actives 1.3% (n = 300,000); AID 1662;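 active = mean replicate score, as percent of positive control median, at least 50; inconclusive = mean below 50 but one replicate at or above 50; inactive = mean and every replicate below 50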;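 note: strain carries kanamycin resistance gene driven by streptokinase promoter and grows in 40 µg/ml kanamycin; loss of luminescence reflects streptokinase promoter inhibition or plain growth inhibition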
tim10-1 inh: inhibits growth of tim10-1 mutant yeast | actives 2.2% (n = 330,000) | inhibition, % at 20 µM | S. cerevisiae tim10-1 ts strain growth, BacTiter-Glo, 24 h | AID 463190;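 active = inhibition of at least 40%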;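 note: mutant grown at 25 °C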
TIM10 inh: growth inhibitors of TIM10 yeast strain; inhibition, % at 10 µM; S. cerevisiae TIM10 strain growth, BacTiter-Glo luminescence, 24 h; actives 1.4% (n = 330,000); AID 463195;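 active = inhibition of 40% or more at the single tested concentration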;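 note: wild-type TIM10 isogenic control strain grown at permissive 25 °C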
PfHsp90 yeast 2: reduces growth (ATP signal) of yeast expressing P. falciparum Hsp90. S. cerevisiae expressing PfHsp90, BacTiter-Glo ATP, 48 h; yeast lacking PDR1 and PDR3 efflux regulators. inhibition, % at 9.4 µM. actives 0.32% (n = 310,000). AID 504621;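 active = every replicate shows inhibition above about 80%, whatever the replicate mean, limit read from the data; inconclusive = mean inhibition reaches the set limit but some replicate falls short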
tim23-1 inh: tim23-1 yeast growth inhibition | S. cerevisiae tim23-1 growth, BacTiter-Glo luminescence, 24 h | inhibition, % at 20 µM | actives 1.3% (n = 330,000);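 active = growth inhibition of the mutant yeast at or above 50%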;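 note: temperature-sensitive mutant grown at 25 °C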
Calb FLC: affects C. albicans growth with fluconazole. C. albicans CaCi-2 (fluconazole-resistant clinical isolate) + fluconazole, Alamar Blue growth, 48 h. growth inhibition, % (no concentration beside the values). actives 0.57% (n = 300,000);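 active = growth inhibition above about 58% in most replicates, limit read from the data, passing the limit was not always enough; inconclusive = exactly half the replicates above a set limit; inactive = most replicates below a set limit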;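 note: all wells also contain fluconazole at 8 µg/ml as a sub-toxic cotreatment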
Each line names hits and unclear results; the compound was inactive in the other large screens; ! = not confirmed by another sample. This is a sample that favours compounds with a hit; in the whole collection about 4.7% have one here.

CCOC(=O)c1nc(NNC(=O)c2ccc([N+](=O)[O-])cc2)sc1C	Calb FLC 116
O=[N+]([O-])c1ccc(C(O)C(CO)NC(=S)Nc2ccccc2)cc1 (stereo unspecified)	none
O=C(O)c1ccc(-c2nc(-c3ccc(Cl)cc3Cl)cs2)cc1	none
Cc1c(S(=O)(=O)N2CCN(c3cccc(C(F)(F)F)c3)CC2)c(=O)n(C)c(=O)n1C	none
C/C(=N/NC(=O)c1ccccc1O)c1ccc(N2C(=O)C3CCCCC3C2=O)cc1 (stereo unspecified)	Calb FLC 111.0
O=C(COC(=O)CCN1C(=O)C2CC=CCC2C1=O)Nc1ccc([N+](=O)[O-])cc1 (stereo unspecified)	none (no result: SKKanGAS inh, Calb FLC)
Cc1ccc(C(=O)C2=C(O)C(=O)N(Cc3ccco3)C2c2cccc(Br)c2)o1 (stereo unspecified)	SKKanGAS inh 52, Calb FLC inconclusive
CCOC(=O)C1CCCN(C(=O)c2ccc3c(c2)N(C)C(=O)/C(=C/c2ccccc2Cl)S3)C1 (stereo unspecified)	SKKanGAS inh 104.9
Cc1cc(C)cc(-n2ncc3c2CCCC3NC(=O)c2cc(C)oc2C)c1 (stereo unspecified)	none
O=C(O)CSCC(=O)N(Cc1ccccc1)c1nc(-c2ccccc2)c(-c2ccccc2)s1	SKKanGAS inh 94
Cn1c2ccccc2c(=O)c2cc(C#Cc3ccc(N)cc3)ccc21	SKKanGAS inh 84.5
COc1ccc(-c2nc(-c3ccc(NC(=O)c4ccncc4)cc3)no2)cc1OC	SKKanGAS inh 55
CN(c1ccccc1)c1nc(N2CCCC2)nc(-n2ccnc2)n1	SKKanGAS inh 52
Cc1nc2c(C(=O)Nc3ccc(N4CCCC(O)C4)cc3)snc2c(=O)[nH]1 (stereo unspecified)	SKKanGAS inh 59.0
COC(=O)c1ccc(N2NC(=O)/C(=C/c3ccc(-c4ccc(Cl)c(C(=O)O)c4)o3)C2=O)cc1	Calb FLC 62
O=C(Cc1ccccc1)N/N=C/c1ccccc1Cl	Calb FLC 116.2 (no result: SKKanGAS inh)
CCc1c(C2(O)CCCCC2)[nH]c2ccc(C(F)(F)F)cc12	SKKanGAS inh 69.0
CC1(C)Cc2c(cnn2-c2ccccc2)C(NC(=O)CCCN2CCCC2=O)C1 (stereo unspecified)	SKKanGAS inh 61
COc1ccccc1C(=O)NC(=O)CSc1ccc(C)c(C)c1	none (no result: SKKanGAS inh, Calb FLC)
O=C(Nc1ccccc1Sc1ccccc1)c1ccccc1F	SKKanGAS inh 61
Cn1c(CN2CCN(c3ccc(Cl)cc3)CC2)nc2ccccc21	none (no result: PfHsp90 yeast 2)
CN1C(=O)/C(=C/c2ccc(C(F)(F)F)cc2)Sc2ccc(C(=O)N3CCN(c4ccccn4)CC3)cc21	SKKanGAS inh 103.9
CC(C)(C)c1cc(NCc2ccccn2)n2ncc(-c3ccc(Cl)cc3)c2n1	SKKanGAS inh 85
CCOC(=O)C1=Nc2ccccc2C1=[N+]=[N-]	SKKanGAS inh 103, PfHsp90 yeast 2 122
O=C(NC(=S)Nc1nc2ccc(F)cc2s1)c1ccco1	none
COc1ccc(/C=C/C(=O)C2CC2)cc1COc1c(C)cccc1C	Calb FLC 97.1
Cc1cc(NC(=O)c2ccc3c(c2)OCCO3)ccc1NC(=O)c1cc2ccccc2o1	SKKanGAS inh 53.0
COc1ccc(-c2ccc([C@H]3[C@@H]4C=CCC[C@@]4(C)C(=O)N3Cc3ccccc3)c(F)c2)cc1	SKKanGAS inh 58.3
COc1ccc2nc(N3C(=O)CNC3=S)sc2c1	SKKanGAS inh 65
O=C(CN(c1ccccc1)S(=O)(=O)c1ccccc1)Nc1ccc(F)cc1	none
CN(/N=C/c1ccc(O)cc1O)c1nc(-c2ccccc2)cc(-c2ccccc2)n1	SKKanGAS inh 71
Cc1nc2c(ccc3nc(NC(=O)C(c4ccccc4)c4ccccc4)sc32)s1	none
Cn1c(NCc2ccccc2)nc2c1c(=O)n(Cc1ccc(Br)cc1)c(=O)n2C	none
O=S(=O)(c1ccc(Oc2ncnc3scc(-c4ccccc4)c23)cc1)N1CCOCC1	Calb FLC inconclusive
CCOC(=O)N1CCN(c2nc(N(c3ccccc3)c3ccccc3)nc(-n3ccnc3)n2)CC1	none (no result: PfHsp90 yeast 2)
COc1ccc(/C=C/C(=O)Nc2ccccc2)cc1OC	none
CC(=S)/C=C1\Sc2ccccc2N1C	Calb FLC 116.8
Cc1ccc(NS(=O)(=O)c2ccc(Cl)c(NC(=S)NC(=O)C3CCCCC3)c2)cc1Cl	SKKanGAS inh 84.0
COc1ccccc1C(=O)C1CCCN(C(=O)CN2CCCCC2=O)C1 (stereo unspecified)	none
CCCSc1nsc(NC(=O)C(c2ccccc2)c2ccccc2)n1	SKKanGAS inh 100
COc1ccc(N2CCC(CNC(=S)Nc3cccc(C)c3)C2)cc1 (stereo unspecified)	none
CC(=O)c1ccc(C(=O)Nc2nnc(-c3ccc(Cl)cc3)o2)cc1	SKKanGAS inh 91
CC(=O)[C@H]1[C@H]([C@H](O)[C@H](O)CO)O[C@](O)(C(=O)O)C[C@@H]1O	none (no result: SKKanGAS inh, Calb FLC)
S=c1[nH]nc(-c2cc(-c3ccccc3)n[nH]2)n1/N=C/c1ccccc1	none
CC(Sc1ccc(S(=O)(=O)N2CCN(C)CC2)cn1)C(=O)Nc1cccc(Cl)c1Cl (stereo unspecified)	none (no result: SKKanGAS inh, tim10-1 inh, TIM10 inh, tim23-1 inh, Calb FLC)
Cc1ccc(NC(=O)c2sc(N)nc2-c2ccc([N+](=O)[O-])cc2)c(C)c1	none
CCOc1ccc(N2C(=O)CC(N(Cc3ccco3)C(=O)CCC(=O)O)C2=O)cc1 (stereo unspecified)	none
CC(C)Cc1ccc(C(C)C(N)=NCCc2ccccc2)cc1 (stereo unspecified)	none
O=C1NN(c2ccc(Cl)c(Cl)c2)C(=O)/C1=C/c1ccc(-c2ccccc2C(=O)O)o1	Calb FLC 81
O=C(NCc1cc([N+](=O)[O-])ccc1O)c1cccnc1Sc1ccccc1Cl	Calb FLC 86
CSc1ccccc1C(=O)N(C)C(c1ccccc1)c1ccccc1	none
CCOC(=O)c1ccc(-c2ccc3c(c2)CCC3)nc1C	none
Cc1nc(NC(=O)C2CC2)sc1C(=O)Nc1ccccc1	none
COc1ccc(C(=O)NC(=S)NNC(=O)COc2ccccc2)cc1	SKKanGAS inh 88
CN1C(=O)/C(=C/c2ccccc2Cl)Sc2ccc(C(=O)N3CCCC3)cc21	SKKanGAS inh 99.2
O=S(=O)(N/N=C1\CCCc2ccccc21)c1ccccc1	none (no result: SKKanGAS inh, Calb FLC)
